# 697 NFkB inh – inhibitors of the PMA/ionomycin-induced NF-kB reporter in 697 B cells. inhibition, % at 4 µM. 697 B-cell NF-kB luciferase reporter, 16 h. actives 0.33% (n = 330,000); in the data active means inhibition above about 35%
# aSyn 5UTR inh – MLPCN primary screen, SNCA 5' untranslated region. alpha-synuclein 5'UTR reporter, inhibitor activity. inhibition, % (tested at 7.5 µM). actives 0.82% (n = 300,000); in the data active means inhibition above about 60%; inconclusive means no clear call, values can overlap the other calls;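 further: H4 neuroglioblastoma cells stably carrying SNCA 5'UTR luciferase fusion; 0% = DMSO wells and 100% = positive control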
# TAG inh – triacylglycerol accumulation inhibition | H9c2 cells, Nile Red lipid (TAG) fluorescence; cells loaded with 200 µM oleic acid | inhibition, % at 12.5 µM | actives 0.66% (n = 230,000);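 active means pattern-corrected inhibition of lipid staining of at least 50% with the nuclear-stain viability signal not falling by more than 50%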;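 further: 0% = DMSO wells and 100% = triacsin C control wells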
# Gli-Sufu antag – blocks Gli-Sufu signaling in a luciferase reporter | Sufu-KO-LIGHT fibroblasts, Gli luciferase reporter luminescence | inhibition, % at 5 µM | actives 0.74% (n = 340,000);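 active means inhibition above about 55%, limit read from the data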;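 further: 0% = DMSO-treated cells and 100% = wells with medium but no cells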
# Shn3 inh set2 – inhibitors of Schnurri-3 3'UTR reporter in osteoblasts. Clone20 osteoblast Shn3 3'UTR firefly luciferase, 24 h. AID 588674. actives 0.52% (n = 360,000). inhibition, % at 12.5 µM;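 active means mean inhibition of at least 75% with every replicate also reaching 75%; inconclusive means mean inhibition at least 75% but some replicate below; inactive means mean inhibition below 75%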;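 further: 0% = median of neutral control wells and 100% = pilot-screen positive control compound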
# Jurkat NFkB inh – lowers PMA/ionomycin-induced NF-kB signal in Jurkat cells; PMA/ionomycin-induced NF-kB luciferase reporter, luminescence; inhibition, % at 4 µM; actives 0.53% (n = 330,000); AID 435003; in the data active means inhibition above about 50%
# 697 NFkB conf – lowers PMA/ionomycin-induced NF-kB signal in 697 B cells | actives 35% (n = 2,000) | inhibition, % at 4 µM | shares compounds with 697 NFkB inh | 697 B-cell NF-kB luciferase, 16 h | AID 449746; in the data active means inhibition mostly above about 28%, no sharp cut-off; inactive means mostly below about 22%
# Numbers without * were called inactive; i = inactive; u = inconclusive; x = not tested or not shown. In the library only some 2.3% were active in any assay of this set; here they are far more common.
SMILES,697 NFkB inh,aSyn 5UTR inh,TAG inh,Gli-Sufu antag,Shn3 inh set2,Jurkat NFkB inh,697 NFkB conf
CCN1CCN(C(=O)c2ccc(Cl)c(S(=O)(=O)N3CCCCCC3)c2)CC1,1,7,7,3,24,3,x
O=C(CSc1nnc(Nc2ccccc2F)s1)NCc1ccco1,x,x,13,2,-16,x,x
COc1ccc(N(C(=O)c2snc(C(N)=O)c2N)C(C(=O)NC2CCCC2)c2cccs2)cc1OC (stereo not drawn),13,17,x,-1,2,-3,x
O=C(Nc1nc2ccccc2n1CCOc1ccccc1)c1ccco1,-23,58,-29,19,9,-4,x
O=C(OCC(O)CO)c1ccccc1Nc1ccnc2cc(Cl)ccc12 (stereo not drawn),41*,x,0,5,6,-4,7
Cc1cnc(NC(=O)COc2cccc3c2OC(C)(C)C3)s1,i,-13,5,-6,5,-60,i
Cc1cc(NC(=O)c2cccc(COc3ccc(Br)cc3)c2)no1,56*,-4,-14,-139,6,-21,12
Cc1cc(C(F)(F)F)n2ncc(-c3ccc(F)cc3)c2n1,17,18,13,-1,4,-8,x
COC(=O)c1ccsc1NC(=O)c1ccccc1,12,-31,12,3,-43,-2,x
O=C(Cc1ccc(-n2c(=O)[nH]c3ccsc3c2=O)cc1)NCc1cccnc1,-25,-5,x,3,5,-31,x
CCOC(=O)C1CCCN(C(=O)c2ccc(S(=O)(=O)N3CCCC3)cc2)C1 (stereo not drawn),7,23,3,5,4,13,x
NNC(=S)NC1CCCCC1,1,4,-17,-2,-4,5,x
O=C(NCc1ccccc1)c1ccc(C(=O)N(C2CCCCC2)C2CCCCC2)cc1,35*,19,x,13,0,25,8
Cc1ccc(NCC(O)C(O)C(O)CO)cc1C (stereo not drawn),10,24,x,-5,-57,1,x
COc1ccccc1/C=C1\SC(=S)N(CCC(=O)Nc2cccc(O)c2)C1=O,35*,4,x,20,0,-12,31*
Cc1cc(Nc2ccccc2N2CCOCC2)n2ncnc2n1,35*,1,x,5,-3,4,25
Oc1cccc(-c2nc3ccccc3s2)c1,-259,-25,0,6,-16,-148,-247
O=C(CCCN1C(=O)/C(=C/c2ccccc2Cl)SC1=S)NNC(=O)c1ccc(Cl)cc1,61*,65*,15,17,-18,19,52*
CCOC(=O)c1oc2ccc(S(=O)(=O)n3nc(-c4ccc(C)cc4)cc3N)cc2c1C,-65,33,20,4,7,18,x
COCc1cc(CN2CCCC2)c(O)c2ncccc12,-21,u,x,4,41,18,x
O=C(O)c1cc(S(=O)(=O)N2CCCc3ccccc32)ccc1Cl,x,18,x,4,-7,x,x
Oc1ccc(Oc2ccc3c(C(F)(F)F)cc(C(F)(F)F)nc3n2)cc1,46*,14,-49,8,26,13,22
COc1cc(-c2cc(=O)c3c(O)c(OC)c(OC)c(OC)c3o2)cc(OC)c1OC,39*,35,x,18,23,0,38*
O=C(CCCn1c(=O)[nH]c2ccsc2c1=O)Nc1ccc(F)cc1,17,-1,-5,2,8,7,x
Cc1cc(=O)[nH]c(N/N=C/c2ccccc2Cl)n1,8,-76,x,-2,-3,7,x
SMILES,697 NFkB inh,aSyn 5UTR inh,TAG inh,Gli-Sufu antag,Shn3 inh set2,Jurkat NFkB inh,697 NFkB conf
CC(=O)Nc1ccc(/C=N/Nc2nc3ccccc3[nH]2)cc1,-24,-101,x,-31,-19,-38,x
Cc1cc(C)cc(NC(=O)Nc2ccc(NC(=O)c3ccccc3O)cc2)c1,36*,-2,x,9,13,14,37*
C/C(=N\NC(=O)c1cccc2ccccc12)c1cccs1,-4,-56,-18,-35,-23,-33,x
COc1ccc(N=Nc2ccc3ccccc3c2)c(O)c1,-324,16,x,-20,-3,-140,-307
C=C1C(=O)[C@]23C[C@H]1CC[C@H]2[C@]1(C)[C@@H](OC(C)=O)CC[C@@](C)(C(=O)O)[C@H]1C[C@@H]3O,x,x,x,x,63,x,x
COC(=O)CN(c1ccccc1)S(=O)(=O)c1ccc(F)cc1,3,8,x,-2,4,-9,x
COc1ccc(CN(C)S(=O)(=O)c2c(C)noc2C)cc1OC,-16,x,-20,-1,-11,7,x
O=C(CCCN1C(=O)/C(=C/c2ccccc2Cl)SC1=S)Nc1cccnc1,83*,-49,10,18,19,29,61*
COc1ccc(N(CC(=O)NCCSc2ccccc2)S(=O)(=O)c2ccccc2)c(OC)c1,13,x,-6,-2,59,3,x
CCOc1ccc2nc(NC(=O)Nc3ccccc3)sc2c1,-172,-131,30,-95,-27,-123,x
COc1ccc(NC(=O)NC(=O)c2ccccc2)cc1,-114,-221,x,-81,-75,-92,x
COc1ccccc1/C=C1\SC(=S)N(CCC(=O)Nc2cc(C)on2)C1=O,51*,37,x,14,15,1,38*
COc1ccc2nc(SCC(C)=O)c(C#N)cc2c1,-221,-70,x,-123,22,-113,x
CCOC(=O)N1CCC(NC(=O)c2cc3c(-c4ccc(OC)c(OC)c4)nn(C)c3s2)CC1,41*,10,21,9,27,-6,25
C[C@@H](NC(=O)c1[nH]cnc1C(=O)Nc1ccc(Cl)cc1)c1ccccc1,4,x,x,2,-7,4,x
CCc1ccc(/C=C2\SC(=S)N(CCC(=O)Nc3cc(C)on3)C2=O)cc1,59*,69*,-1,-13,0,-3,44*
CC(=O)c1c(C)[nH]c(C(=O)OCc2ccccc2F)c1C,-48,-101,-24,-73,20,-29,x
Clc1ccc(-c2cccs2)nn1,-22,-14,-10,28,2,4,x
CSc1ccc(-c2nc(CSCC(=O)NC3CC3)c(C)o2)cc1,90*,12,x,70*,12,-2,49*
CCN(CC)S(=O)(=O)c1ccc(-c2nnco2)cc1,-16,-5,-9,0,8,-14,x
Oc1ccc(Cc2ccccc2)c2cccnc12,x,x,68,-15,58,x,x
Cc1ccc(-n2c(-c3ccccc3)c[n+]3c2CCc2ccccc2-3)c(C)c1,49*,x,3,87*,u,33,28*
COc1ccc(OCC(=O)Nc2ccc3c(c2)nc(CCN2CCN(c4ccccn4)CC2)n3C)cc1,x,x,-5,x,5,x,x

# Source: PubChem BioAssay (several laboratories)
